Assay outcomes deposited in PubChem by Center for Chemical Genomics, University of Michigan.
This is one part of a sample in which hits are shown more often than they occur.
Dicer inh: human Dicer pre-microRNA cleavage inhibition. 47,000 compounds, 6% hits. Q9UPY3. cat-ELCCA pre-miR-21 Dicer processing, chemiluminescence; stronger effect = higher value. z-score at 25 µM; in the data active = z-score above about 3, passing the limit was not always enough;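 also: higher signal means more uncleaved substrate so more Dicer inhibition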
Large screens that a line does not name were inactive.

Cc1ccc(-c2n[nH]c(=O)c3ccccc23)cc1S(N)(=O)=O	none
Cc1cc(-c2csc(=N)n2-c2cccc(C(F)(F)F)c2)ccc1Cl	none
COc1cc(C2c3c(oc4ccccc4c3=O)C(=O)N2c2ccc(C)cn2)ccc1O (stereo not given)	Dicer inh 4.3
Cc1ccccc1-n1c(N)cc(=O)n(Cc2ccco2)c1=O	none
CSc1c(C#N)c(-c2cc(C(C)(C)C)oc2C)nn1C	none
CCCN1C(=O)C2(/C(=C(/O)c3ccc(F)cc3)C(=O)C(=O)N2CC2CCCO2)c2ccccc21 (stereo not given)	none
c1ccc(-c2cc(Sc3nnc(-c4ccncc4)o3)n3ncnc3n2)cc1	none
Nc1nnc(SCc2ccccc2Cl)s1	Dicer inh 11
CC(CO)NC(=O)OCC1c2ccccc2-c2ccccc21 (stereo not given)	none
COCCCNC(=S)NNS(=O)(=O)c1ccc(Cl)cc1	none
CC(C)(C)C(=O)NCCNC(=O)c1nonc1N	none
O=S(N1CCOCC1)C12CC3CC(CC(C3)C1)C2 (stereo not given)	none
COCCOC(=O)C1=C(C)NC2=C(C(=O)CC(c3ccccc3)C2)C1c1ccccc1F (stereo not given)	none
CCN(/C=C/c1nnnn1-c1ccc(Cl)cc1)c1ccccc1	Dicer inh 3.2
O=C(NCc1cccs1)c1cc2n(n1)C(C(F)(F)F)CC(c1ccc(Cl)cc1)N2 (stereo not given)	none
CCOC(=O)N1CCc2c(sc3ncn(CC(=O)c4ccccc4)c(=O)c23)C1	none
COc1cc(C)nc(N(CCO)CCO)n1	Dicer inh 5.9
O=C(Nc1ccc(Oc2ccc(NC(=O)c3ccccc3Cl)cc2)cc1)c1ccccc1Cl	none
CC1C/C(=N\Nc2cc(Cl)cc(Cl)c2)c2cc(Cl)ccc2S1 (stereo not given)	none
Cc1ccc(S(=O)(=O)Nc2cc(S(=O)(=O)c3ccc(C)cc3)c(O)c3cccnc23)cc1	none
O=C1CC(c2cccnc2)c2c(ccc3ccccc23)N1 (stereo not given)	none
COc1ccc(N2C(=O)C3CC=C(Cl)CC3C2=O)cc1 (stereo not given)	none
O=C1CC(c2ccc(C(F)(F)F)cc2)CC(=O)N1Cc1ccco1	none
FC(F)(F)c1ccc(Cl)c(NC(=S)NC2CCCCC2)c1	none
c1ccc2nc(N3CCOCC3)c(N3CCOCC3)nc2c1	none
CN(CCOC(=O)c1ccc(C(C)(C)C)cc1)c1nc2cc(Cl)ccc2s1	none
Cc1ccc(S(=O)(=O)NC(=O)NCCNC(=O)OC(C)(C)C)cc1	none
Cc1ccc2nc(Nc3nc(-c4ccc(F)cc4)cc(=O)[nH]3)nc(C)c2c1	none
CCOC(=O)C(O)(c1ccc(N(C)C(=O)Nc2cccc(Cl)c2)cc1)C(F)(F)F (stereo not given)	none
O=c1nc(/C=C/c2ccc(O)c(O)c2)oc2ccccc12	Dicer inh 4
CC1(C)CC(=O)C2=C(C1)Nc1ccccc1NC2c1ccc(O)c(O)c1 (stereo not given)	none
Cc1[nH]c2ccccc2c1C(=O)CSc1nnc(C2CCCCC2)n1C	none
CCOC(=O)/C(C#N)=C/c1csc([N+](=O)[O-])c1	Dicer inh 3.07
CCN(CC)CCn1c(NCc2ccco2)nc2ccccc21	Dicer inh 3.8
CCOC(=O)C1=NN(c2ccc(C)cc2)C2C(=O)N(c3ccc(Br)cc3)C(=O)C12 (stereo not given)	none
Brc1cn[nH]c1/C=N/Nc1nc(-c2ccccc2)cs1	Dicer inh 3.2
Cn1c(=O)oc2cc(S(=O)(=O)Nc3ccc(O)cc3)ccc21	none
Oc1c(C(c2ccccn2)N2CCCC2)ccc2cccnc12 (stereo not given)	none
OCC(O)Cn1c2ccc(Br)cc2c2cc(Br)ccc21 (stereo not given)	none
CCOc1nc2ccccc2nc1OCC	none
Cc1ccc(C2N3CC4(C)CN2CC(C)(C3)C4)cc1 (stereo not given)	Dicer inh 3
O=C1CCCC/C1=C\Nc1ccccc1	Dicer inh 4.3
CC1(C)CCC(C)(C)NC(SCC(=O)c2ccc(Cl)cc2)=N1	none
CN1CCN(C(=O)C2CC(c3ccc(Cl)cc3)=NO2)CC1 (stereo not given)	none
CCCn1c(O)c(C#N)c(C)cc1=O	none
COc1ccc(C2Nc3ccc(C)cc3-c3cc(C)nn32)cc1O (stereo not given)	none
S=C(NCCc1ccccc1)Nc1cccnc1	none
CC1=C(C(=O)OC(C)C)C(c2ccc(C)cc2)C2=C(CCCC2=O)N1 (stereo not given)	none
O=C(Nc1cccnc1)c1cc2n(n1)C(C(F)(F)F)CC(c1ccc(Br)cc1)N2 (stereo not given)	Dicer inh 4.7
COC(=O)c1ccc(NC2SC(=O)N(c3ccccc3)C2=O)cc1 (stereo not given)	none
O=c1c(Cc2ccc(Cl)c(Cl)c2)c(-c2ccccc2)sc2ccccc12	none
C/C(COc1ccc(Cl)cc1Cl)=N\OC(=O)c1c(F)cccc1F	none
CC(C)(CO)NC(=S)Nc1cc(Cl)ccc1Cl	none
O=C(Nc1csnc1-c1c(Cl)cccc1Cl)NN1CCCCC1	none
Cc1ccc(-c2cc(=O)n(-c3nc4ccccc4[nH]3)[nH]2)cc1	none
O=S(=O)(c1ccc(Cl)cc1)N(CCc1ccccn1)c1ccc(Cl)cc1	none
S=c1[nH]nc(Cc2n[nH]c(=S)n2-c2ccccc2)n1-c1ccccc1	Dicer inh 3.3
CCOc1cc(C2c3c(oc4ccccc4c3=O)C(=O)N2c2ccc(C)cn2)ccc1O (stereo not given)	Dicer inh 4.7
Cn1c(=O)c2c(nc(SCc3ccc(F)cc3)n2C)n(C)c1=O	none
CCCn1c(=O)ccn(-c2ccccc2C)c1=O	none
CCCn1c(NCc2cccc(Br)c2)nc2ccccc21	none
N#C/C(=C\N1CCc2ccccc21)S(=O)(=O)Cc1ccco1	none
Cc1c2c(=O)n(-c3ccccc3)[nH]c2cc(=O)n1Cc1ccco1	Dicer inh 3.3
Cc1nc(C)c(-c2csc(Nc3ccc(C(=O)O)c(O)c3)n2)s1	none
O=C1c2nccnc2C(=O)N1c1ccc2c(c1)OCO2	none
Fc1ccc(CN2C3=NCCN3c3ccccc32)cc1	Dicer inh 7.4
C=C1SC(Nc2ccccc2OC)=NC1(C)C	none
O=C(O)CCSCSCCC(=O)O	none
O=C(CSc1nc2ccccc2nc1N1CCOCC1)N1CCN(c2ccc(F)cc2)CC1	Dicer inh 3.9
CSc1c2c(nc3cc(-c4cccs4)nn13)CC(C)(C)CC2=O	none
O=C(O)c1cc2cc(OCc3ccccc3)ccc2[nH]1	none
Cc1nnc(NC(=O)CSc2ccccn2)s1	none
CCCn1c(NCc2cc(C)ccc2O)nc2ccccc21	none
